From PubChem BioAssay (NCATS) come the findings set out here.

Inconclusive results are not listed. Calls of active or inactive are those of the source. Unless noted, the call rests on the fitted dose curve; in most records, active means well fitted curve in the direction sought with a large enough effect; inconclusive means small, poorly fitted or top-dose-only effect, or another doubt; inactive means no such curve, though single readings can be large; an effect the other way counts as inactive or inconclusive.

A short description of experiment [1]: qHTS profiling of the MIPE4 collection as inhibitors of Plasmodium falciparum (DD2) proliferation (AID 743345; call rule not given here). The settings on record: P. falciparum Dd2 in erythrocytes, SYBR Green DNA, 72 h; at 28.5 µM (top of the series) unless noted. The essentials: (§1)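 Erythrocytes infected with P. falciparum (0.3% parasitemia, 2.5% hematocrit) incubated with compounds 72 h at 37 C, 5% CO2. Lysis with saponin/Triton buffer containing SYBR Green I, overnight at room temperature in the dark; DNA fluorescence (485/535 nm) normalised to 0.29 uM artemisinin and DMSO.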
(qHTS replaces the single test concentration by a dilution series.)

A short description of experiment [2]: qHTS profiling of the MIPE4 collection as inhibitors of Plasmodium falciparum (HB3) proliferation (AID 743347; call rule not given here;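 further: plate controls were DMSO vehicle wells for no effect and artemisinin wells for full effect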). The settings on record: P. falciparum HB3 in erythrocytes, SYBR Green DNA, 72 h; at 28.5 µM (top of the series) unless noted. The method, boiled down: as §1
Experiment [3] can be described thus: High-throughput drug toxicity screening in the BPDCN cell line Gen2.2 (AID 1224824; call rule not given here;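 further: cells exposed to compounds for 48 h before reading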). The settings on record: Gen2.2 BPDCN cells; at 45.8 µM (top of the series) unless noted. The essentials:
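CellTiter-Glo luminescence after 48 h compound exposure of Gen2.2 cells; percent activity set with DMSO as 100% and bortezomib (9.2 uM final) as 0%. Cells seeded at 500 per well, RPMI + 10% FBS, 37 °C.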

Experiment [4] is described as follows: High-throughput drug toxicity screening in the BPDCN cell line Cal-1 (AID 1224825; call rule not given here). The settings on record: Cal-1 BPDCN cell viability, qHTS; at 45.8 µM (top of the series) unless noted. The method, boiled down:
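Cal-1 cells, 500 per well in phenol-red-free RPMI with 10% FBS, exposed to compounds for 48 hours at 37C, 5% CO2. Viability read by CellTiter-Glo luminescence; percent activity normalized to DMSO (100%) and 9.2 uM bortezomib final (0%).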

The nature of experiment [5]: qHTS assay for measurement of the activity of small molecule inhibitors on Zika virus induced Caspase-3 activity in human iPSC derived neural progenitor cells (hNPCs) (AID 1224857). Further: % of control where 0% means no effect; nearly all actives have a fitted effect of over 65% in size. The essentials:
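Human iPSC-derived neural progenitor cells pretreated 1 hr with compounds, then infected with Zika virus (2 FFU/cell) for 6 hours at 37 C. Caspase-3/7 measured by Caspase-Glo luminescence; % inhibition calculated from induction scaled to uninfected (0%) and infected (100%) wells.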

A short description of experiment [6]: qHTS assay for measurement of the activity of small molecule inhibitors on Zika virus induced Caspase-3 activity in human astrocytoma cells (AID 1224859).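 Further: plate controls were ZIKV-infected untreated cells for no effect and uninfected cells for full effect.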 The method, boiled down: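 SNB-19 astrocytoma cells, 250/well, pretreated 1 h with compounds, then Zika virus at 2 FFU/cell for 6 h at 37 C; Caspase-Glo 3/7 luminescence after 30 min; percent inhibition normalised to uninfected and infected controls.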

Experiment [7] is described as follows: qHTS Screen of the MIPE 4.0 Collection Against Ewings Sarcoma (TC71) (AID 1259253). Further: nearly all actives have a fitted effect of over 40% in size. Further: potency means the concentration at half of the fitted maximal effect. The essentials:
(§2)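 Dose series incubated 48 h with cells in RPMI plus 5% FBS, glutamine and penicillin/streptomycin; cell viability then quantified via CellTiter-Glo.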

A short description of experiment [8]: qHTS Screen of the MIPE 4.0 Collection Against Ewings Sarcoma (EW8) (AID 1259255). Further: nearly all actives have a fitted effect of over 35% in size. Further: potency means the concentration at half of the fitted maximal effect.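 On viability: 100% = DMSO-treated cells and 0% = medium-only wells without cells.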 The essentials: as §2
Experiment [9] can be described thus: qHTS Screen of the MIPE 4.0 Collection Against Ewings Sarcoma (TC32) (AID 1259256). Further: nearly all actives have a fitted effect of over 45% in size. Further: potency means the concentration at half of the fitted maximal effect. The method, boiled down:
as §2

The nature of experiment [10]: qHTS assay to identify small molecule inhibitors of chordoma cells - UCH-1 (AID 1259355). Further: on the % scale 0 is the no-effect control and ±100 the full control effect; nearly all actives have a fitted effect of over 55% in size. The essentials: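 Cells (800/well) were seeded and left overnight at 37 C, 5% CO2, then treated with drugs at 15 concentrations plus a combination mix of auranofin, camptothecin, doxorubicin, rubitecan and topotecan. Viability after 48hr was read by CellTiter-Glo luminescence.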

Experiment [11] is described as follows: qHTS assay to identify small molecule inhibitors of chordoma cells - UCH-2 (AID 1259356). Further: on the % scale 0 is the no-effect control and ±100 the full control effect.
Experiment [12] in a line: qHTS profiling of the MIPE4 collection as inhibitors of Plasmodium falciparum (DD2) proliferation (Rep 2) (AID 743346; call rule not given here). The settings on record: P. falciparum Dd2 in erythrocytes, SYBR Green DNA, 72 h; at 28.5 µM (top of the series) unless noted. The essentials: as §1

For the molecule `Cc1cn([C@H]2C[C@H](N=[N+]=[N-])[C@@H](CO)O2)c(=O)[nH]c1=O`, the parasite growth remaining, % of DMSO control (lower = more inhibition) in [1] came out at 109%. Further, the growth, % of control in experiment [2] is 588%. Also, in [3], the cell viability, % of control (lower = more cytotoxic) worked out at 59.6%. The viability (% of control) in [4] came out at 78.5%. In addition, the Potency result in [5], in [6], in experiment [7], in experiment [8], in experiment [9] and in experiment [10] was “inactive” throughout. Besides, the molecule was called inactive in experiment [11].
With `O=C(CCCN1CCC(O)(c2ccc(Cl)cc2)CC1)c1ccc(F)cc1`, in experiment [3], the cell viability, % of control (lower = more cytotoxic) came to 58.3%. Further, the viability (% of control) in experiment [4] stood at 48.3%. For the same molecule, the Potency entry in experiment [5], in [6] and in experiment [10] was “inactive” throughout. In addition, the Potency in experiment [7] is 18.7 µM (active); in [9], 20.9 µM (active). Besides, the result in [11] was inactive.
For the molecule `CC(COc1ccccc1)N(CCCl)Cc1ccccc1` (stereo not given), the parasite growth remaining, % of DMSO control (lower = more inhibition) in [1] came to 26.2%. In [3], the cell viability, % of control (lower = more cytotoxic) was 82.3%. The viability (% of control) in experiment [4] came out at 45%. The Potency result in experiment [5], in experiment [6], in [7], in experiment [8], in [9] and in experiment [10] was “inactive” each time. In experiment [11], the molecule was classed as inactive.
Regarding `CC(C)NCC(O)c1ccc(O)c(O)c1` (stereo not given), the parasite growth remaining, % of DMSO control (lower = more inhibition) in [1] came to 91.4%. Besides, the growth, % of control in experiment [2] was determined as 9.05%. Moreover, in [3], the cell viability, % of control (lower = more cytotoxic) is 46.4%. For the same molecule, the viability (% of control) in experiment [4] stood at 16%. Moreover, the Potency result in experiment [5], in [6] and in experiment [10] was “inactive” throughout. Further, the figures for the Potency in experiment [7] and in experiment [8] were 5.9 µM (active) and 20.9 µM (active), respectively. Moreover, the molecule was classed as inactive in experiment [11].
For `Cn1cnc2c1c(=O)[nH]c(=O)n2C`, in [1], the parasite growth remaining, % of DMSO control (lower = more inhibition) was 7%. In experiment [12], the parasite growth, % of control (lower = inhibition) stood at 25.4%. Besides, the growth, % of control in experiment [2] was determined as 9%. The cell viability, % of control (lower = more cytotoxic) in [3] is 12.2%. Moreover, the viability (% of control) in [4] is 13.2%. Further, the Potency result in [5], in experiment [6] and in experiment [10] was “inactive” throughout. The Potency in experiment [7], in experiment [8] and in experiment [9] was 23.5 µM (active) each time. For the same molecule, in experiment [11], the outcome was inactive.
Consider `COc1ccccc1OCC(O)CN1CCN(CC(=O)Nc2c(C)cccc2C)CC1` (stereo not given), for which the parasite growth remaining, % of DMSO control (lower = more inhibition) in experiment [1] is 97.5%. The same molecule returned a growth, % of control in experiment [2] of 101%. The cell viability, % of control (lower = more cytotoxic) in experiment [3] came out at 126%. In addition, the viability (% of control) in experiment [4] stood at 18.6%. The Potency entry in experiment [5], in [6], in experiment [7], in experiment [8], in experiment [9] and in experiment [10] was “inactive” each time. Also, the call in experiment [11] was inactive.
For the molecule `CC12CC3CC(C)(C1)CC(N)(C3)C2`, in experiment [1], the parasite growth remaining, % of DMSO control (lower = more inhibition) is 23.6%. Moreover, in experiment [12], the parasite growth, % of control (lower = inhibition) came to 122%. Besides, the growth, % of control in experiment [2] came to 512%. Besides, in experiment [3], the cell viability, % of control (lower = more cytotoxic) was 26.5%. In [4], the viability (% of control) is 17.7%. For the same molecule, the Potency entry in experiment [5], in experiment [6], in [7], in experiment [8] and in experiment [9] was “inactive” each time. Besides, in experiment [11], the call was inactive.
Consider `CC(=O)OCC(CCn1cnc2cnc(N)nc21)COC(C)=O`, for which, in experiment [1], the parasite growth remaining, % of DMSO control (lower = more inhibition) came to 136%. Moreover, in experiment [2], the growth, % of control stood at 98.2%. For the same molecule, the cell viability, % of control (lower = more cytotoxic) in [3] came to 153%. Further, the viability (% of control) in [4] amounted to 106%. The Potency result in experiment [5], in experiment [6], in experiment [7], in experiment [8], in experiment [9] and in experiment [10] was “inactive” in each case. In addition, the molecule was called inactive in experiment [11].
In the case of `CN(C)CCC=C1c2ccccc2C=Cc2ccccc21`, in experiment [1], the parasite growth remaining, % of DMSO control (lower = more inhibition) amounted to 62.8%. Besides, in experiment [12], the parasite growth, % of control (lower = inhibition) amounted to 42.4%. In addition, the growth, % of control in experiment [2] stood at 68.3%. Also, the cell viability, % of control (lower = more cytotoxic) in experiment [3] is 41.3%. The viability (% of control) in experiment [4] is 67.7%. Besides, the Potency result in experiment [5], in experiment [6] and in experiment [10] was “inactive” throughout. Moreover, the Potency is 20.9 µM (active) in experiment [7], 16.6 µM (active) in experiment [8] and 16.6 µM (active) in experiment [9]. For the same molecule, in experiment [11], the molecule was classed as inactive.
As to `CC(CCc1ccc(O)cc1)NCCc1ccc(O)c(O)c1` (stereo not given), the parasite growth remaining, % of DMSO control (lower = more inhibition) in experiment [1] was 64.4%. This molecule had a growth, % of control in [2] of 92.8%. The cell viability, % of control (lower = more cytotoxic) in experiment [3] amounted to 5%. The viability (% of control) in experiment [4] came to 9.22%. In addition, the Potency result in [5] and in [6] was “inactive” in each case. The Potency in experiment [7] and in experiment [8] was 23.5 µM (active) in each case. Further, the molecule was called inactive in [11].
